Test [1] has as its system Human papillomavirus type 1a protein E7 (residues 44-93). Briefly: HPV1a E7 fragment binders on microarrays, primary screen, biochemical, small-molecule microarray, residues 44-93, 635 nm fluorescence (AID 1108).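 Further: E7 fragment applied at 1 µg/mL in TBST for 1 h at 4 C; score combines spot fluorescence with its signal to noise ratio.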 The following applies: small-molecule microarray binding, fluorescence 635 nm; higher = more signal.
The nature of test [2]: modulators of HCV replicon luciferase signal, primary screen, HCV replication inhibitor project, Huh7 cells, luciferase reporter (AID 1109).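 Further: huh7 hepatoma cells harbouring a luciferase neomycin HCV replicon reporter; luciferase luminescence as measure of HCV replicon replication; test concentration not given here.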 The following applies: 48 h, higher = more signal.
Test [3] has as its target Left-right determination factor 2 (Homo sapiens) (UniProt O00292). Briefly: LEFTY2 binders on small-molecule microarrays, primary screen, biochemical, small-molecule microarray, 635 nm fluorescence scan (AID 1110). Particulars: LEFTY2 binding, higher = more signal.
In test [4] the target is Calmodulin-1 (Homo sapiens) (UniProt P0DP23). Briefly: CALM1 binders on microarrays, EGTA buffer, profiling panel, biochemical, small-molecule microarray, Cy5-labelled CALM1 (AID 1111).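 Further: labelled calmodulin applied in Tris saline Tween buffer holding calcium plus EGTA and DTT.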 Particulars: Cy5-CALM1 binding fluorescence, higher = more signal.
Test [5] has the same target. Briefly: calcium-bound CALM1 binders on microarrays, profiling panel, artefact control for SMM control-protein annotation, biochemical, small-molecule microarray, Cy5-labelled CALM1, plus calcium (AID 1112).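 Further: score merges spot fluorescence with signal to noise from triplicate slides.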 Particulars: Cy5-CALM1 binding fluorescence, higher = more signal.
Test [6] can be described thus: small-molecule microarray binders of probe aWnt5a, primary screen, biochemical, biotinylated probe, 635/667 nm fluorescence (AID 1113).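 Further: score merges 667 nm fluorescence intensity with signal-to-noise per printed feature.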 Particulars: higher = more signal.
The nature of test [7]: small-molecule microarray binders of probe aShh, primary screen, biochemical, biotinylated probe, 635/667 nm fluorescence (AID 1114).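 Further: probe is biotin-labelled aShh protein from a stem cell growth factor screen; measures binding of labelled protein to compounds printed on the slide; score merges feature fluorescence at 667 nm with signal-to-noise.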 Particulars: higher = more signal.
A short description of test [8]: small-molecule microarray binders of probe aNog, primary screen, biochemical, biotinylated probe, 635/667 nm fluorescence (AID 1115).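 Further: probe is biotinylated aNog protein used at 0.15 µg/mL for 1 h at 4 C; z-score combines 667 nm fluorescence of each spot with its signal to noise.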 The following applies: higher = more signal.
Test [9] deals with Torsin-1A-interacting protein 1 (Homo sapiens) (UniProt Q5JTV8). Briefly: LAP1 binders from COS7 cell lysate, primary screen, small-molecule microarray, 635/667 nm fluorescence (AID 1116). Particulars: COS7-hLAP1 lysate binding, 635 nm fluorescence, higher = more signal.
Chain of Torsin-1A-interacting protein 1 (Homo sapiens) (Q5JTV8 whole entry, looked up): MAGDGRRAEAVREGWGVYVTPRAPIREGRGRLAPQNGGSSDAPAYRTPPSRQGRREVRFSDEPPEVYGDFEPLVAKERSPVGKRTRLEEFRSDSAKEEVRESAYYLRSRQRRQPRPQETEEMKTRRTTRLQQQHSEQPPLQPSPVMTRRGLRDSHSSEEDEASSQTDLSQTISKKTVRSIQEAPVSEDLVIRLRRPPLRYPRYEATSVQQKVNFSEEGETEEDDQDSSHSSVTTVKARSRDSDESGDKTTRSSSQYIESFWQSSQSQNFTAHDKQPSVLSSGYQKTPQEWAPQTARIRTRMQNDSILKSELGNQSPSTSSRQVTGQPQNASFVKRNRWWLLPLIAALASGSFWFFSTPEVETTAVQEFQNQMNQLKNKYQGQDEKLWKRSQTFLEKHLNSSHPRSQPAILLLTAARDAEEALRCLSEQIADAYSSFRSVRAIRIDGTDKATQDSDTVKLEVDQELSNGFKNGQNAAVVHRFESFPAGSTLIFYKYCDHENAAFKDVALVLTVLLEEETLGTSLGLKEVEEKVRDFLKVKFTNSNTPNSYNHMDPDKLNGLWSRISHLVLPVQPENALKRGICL
In test [10] the target is Alpha-bungarotoxin (Bungarus multicinctus) (UniProt P60615). Briefly: alpha-bungarotoxin binders on microarray, profiling panel, artefact control for SMM control protein annotation, biochemical, small-molecule microarray, Alexa647 label, 635/667 nm fluorescence (AID 1117). The following applies: alpha-BTX-A647 binding fluorescence, higher = more signal.
Chain of Alpha-bungarotoxin (Bungarus multicinctus) (P60615 whole entry, looked up): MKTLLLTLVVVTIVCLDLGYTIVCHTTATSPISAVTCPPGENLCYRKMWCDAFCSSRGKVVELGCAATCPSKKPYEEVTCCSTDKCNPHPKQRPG

The values below come from PubChem BioAssay.

Chain of Left-right determination factor 2 (Homo sapiens) (O00292 whole entry, looked up): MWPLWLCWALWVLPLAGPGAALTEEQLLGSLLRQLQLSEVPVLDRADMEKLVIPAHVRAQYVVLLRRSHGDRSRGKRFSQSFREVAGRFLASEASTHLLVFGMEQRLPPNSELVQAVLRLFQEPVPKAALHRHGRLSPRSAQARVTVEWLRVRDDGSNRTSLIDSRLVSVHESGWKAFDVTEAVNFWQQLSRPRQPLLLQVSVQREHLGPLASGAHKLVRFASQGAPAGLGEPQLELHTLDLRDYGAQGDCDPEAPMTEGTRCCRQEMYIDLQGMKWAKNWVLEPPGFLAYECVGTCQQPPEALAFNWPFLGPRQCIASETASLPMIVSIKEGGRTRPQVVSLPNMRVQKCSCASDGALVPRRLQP

With `C=CC[C@@]1(C(=O)NCCN2CCOCC2)N=C(c2ccc(OCCCO)cc2)O[C@@H]1c1ccccc1N=[N+]=[N-]`, the composite z-score in test [1] is 0.446; in test [3], 0.187; in test [4] it was 1.26; in test [5], 0.581; in [6], -0.1; in [7], -0.215. Also, the composite z-score in test [8] was -0.0119; in [9], 1.76; in test [10] it was 0.841. In addition, the z-score in test [2] was -1.23.
On to `C=C[C@H](CO)NS(=O)(=O)c1ccc(Br)cc1`, for which the composite z-score in test [1] was 1.05; in [3], 0.375; in test [4], 0.158; in test [5] it was -0.268; in test [6], -0.096; in [7] it was -0.2. Besides, the values for the composite z-score in test [8], in test [9] and in test [10] were -0.266, 0.306 and 0.275, respectively. In [2], this compound had a z-score of 0.109.
On to `O=C1NC(=O)C2C1C=CC(C(O)c1cccs1)N2Nc1ccc(Cl)cc1Cl` (stereo not given), for which the composite z-score was -1.16 in test [1]; -0.824 in [3]; 0.0484 in test [4]; 0.243 in [5]; -0.212 in [6]; 0.0278 in test [7]. Further, the composite z-score in [8] is -0.774; in test [9], 1.89; in test [10], -0.779. This compound returned a z-score in test [2] of -0.153.
`C=CCOC(=O)[C@H]1[C@@H]2C(=O)O[C@@H](c3ccccc3)[C@@H](c3ccccc3)N2[C@@H](c2ccc(OCCOC(=O)[C@@H]3C[C@@H]4C(=O)N[C@@H](CC(C)C)C(=O)N4[C@@H]3c3ccc(O)cc3)cc2)[C@]12C(=O)Nc1ccccc12`: the composite z-score came to 1.12 in [1]; 0.701 in [3]; 2.5 in test [4]; 0.137 in [5]; 0.0044 in [6]; 0.14 in test [7]. The composite z-score in test [8] was 0.938; in test [9] it was 1.75; in test [10] it was 1.6. The z-score in test [2] is -1.47.
In the case of `CCOC(=O)C1=C[C@@H](C(C)(C)C)N(S(=O)(=O)c2ccc(C)cc2)[C@H]1c1ccc(F)cc1`, the composite z-score in test [1] was 1.41; in test [3], 0.653; in test [4], 1.49; in [5], 0.083; in [6], 0.0668; in test [7] it was -0.1. In addition, the composite z-score in [8] is 0.509; in test [9], 0.992; in [10] it was 1.15. Besides, in [2], the z-score was -1.59.
For `[N-]=[N+]=Nc1ccccc1[C@H]1OC(c2ccc(OCCCO)cc2)=N[C@@]1(CCS(=O)(=O)c1ccccc1)C(N)=O`, the composite z-score in test [1] was 0.321; in test [3], -0.154; in [4], 1.41; in test [5] it was 0.389; in test [6] it was 0.161; in [7], 0.117. The figures for the composite z-score in test [8], in [9] and in test [10] were -0.939, 1.71 and 1.92, respectively. In addition, the z-score in [2] is -0.268.
As to `NCCCCCNC(=O)[C@@H]1C[C@@H]2C(=O)N[C@@H](Cc3ccccc3)C(=O)N2[C@@H]1c1ccc(O)cc1`, the composite z-score in test [1] is 1.37; in test [3], 0.406; in test [4], 1.18; in [5], 1.16; in test [6], -0.0425; in test [7], -0.138. Besides, the composite z-score in [8] was -0.144; in test [9], 0.672; in test [10], 0.924. The compound also returned a z-score in test [2] of -0.471.
For the compound `COc1cc2c(cc1OC)CN(C(=O)[C@@H]1[C@H]3C(=O)O[C@H](c4ccccc4)[C@H](c4ccccc4)N3[C@H](c3ccc(O)cc3)[C@@]13C(=O)Nc1ccccc13)CC2`, the composite z-score in [1] is 1.39; in test [3], 0.0147; in test [4], 0.457; in [5], 0.603; in test [6] it was -0.154; in [7], -0.167. The values for the composite z-score in test [8], in test [9] and in test [10] were -0.321, 0.688 and 1.74, respectively. This compound also displayed a z-score in test [2] of -1.74.
Take `COc1ccc(/C=C/C=O)cc1`: the composite z-score is -0.15 in test [1]; 0.0844 in [3]; -1.14 in test [4]; -0.732 in test [5]; -0.228 in test [6]; -0.253 in [7]. Further, the composite z-score in test [8] is 0.148; in test [9] it was 0.0921; in [10], -0.117. Besides, the z-score in test [2] was 0.788.
In the case of `C=C[C@H](CO[Si](CC)(CC)CC)N(Cc1ccc(OC(C)=O)c(OC)c1)S(=O)(=O)c1ccc(Br)cc1`, the composite z-score is 1.15 in [1]; 0.537 in [3]; 1.41 in [4]; 0.67 in test [5]; 0.101 in test [6]; -0.057 in test [7]. The composite z-score turned out to be 0.0481 in test [8], 1.12 in test [9] and 1.23 in test [10]. The z-score in test [2] was -3.27.
Regarding `O=C(CS)NCCCCCCNC(=O)[C@@H]1C[C@@H]2C(=O)NCC(=O)N2[C@@H]1c1cccc(OCCO)c1`, the composite z-score was 1.41 in [1]; -0.709 in test [3]; 2.44 in test [4]; -0.215 in test [5]; -0.177 in test [6]; -0.188 in [7]. Besides, the results for the composite z-score in [8], in test [9] and in [10] were -0.652, 1.21 and 1.1, respectively. This compound had a z-score in test [2] of -0.895.
With `COc1ccc(CCNC(=O)[C@@]2(C)c3ccccc3C(=O)N(C(C)C)[C@H]2c2ccc(CO)cc2)cc1`, the composite z-score was 0.0331 in test [1]; 0.364 in test [3]; -0.118 in [4]; -0.229 in test [5]; -0.131 in [6]; -0.0886 in test [7]. Further, the composite z-score is -0.282 in test [8], 0.33 in test [9] and 0.672 in test [10]. In [2], this compound showed a z-score of -1.3.
With `COc1ccc([Si](C)(C)[C@@H]2[C@@H](CC(=O)N3CCC[C@H]3CO)O[C@]3(C(=O)N(c4ccccc4)c4ccccc43)[C@H]2C)cc1`, the composite z-score in test [1] is 1.36; in test [3], 0.751; in test [4], 0.528; in test [5] it was -0.143; in test [6], -0.124; in test [7], 0.0328. For the same compound, the composite z-score in test [8] was -0.0047; in [9] it was 0.691; in test [10] it was 1.09. For the same compound, the z-score in [2] was -0.417.
With `COC(=O)[C@@]1(Cc2ccc(OC)cc2)[C@H]2c3cc(C(=O)N(C)C)n(Cc4ccc(S(C)(=O)=O)cc4)c3C[C@H]2CN1C(=O)c1ccccc1`, the composite z-score in test [1] is 1.41; in [3], -0.0612; in test [4], 1.36; in test [5], 0.798; in test [6], -0.242; in [7], -0.405. For the same compound, the figures for the composite z-score in test [8], in [9] and in [10] were -0.21, 1.28 and -0.0416, respectively. The z-score in test [2] is -1.63.
Regarding `O=C(c1ccccc1)N1C(=O)[C@@]2(Cc3ccccc31)N=C(c1ccc(OCCCO)cc1)O[C@H]2c1ccccc1`, the composite z-score in test [1] was 1.03; in test [3], 0.643; in [4], 0.661; in test [5] it was -0.502; in [6], 0.0919; in test [7], -0.369. The composite z-score came out at 1.57 in [8], 1.61 in test [9] and 0.902 in test [10]. Moreover, in [2], the z-score is -2.77.
Take `COC(=O)[C@@]1(Cc2ccc(F)cc2)[C@H]2c3cc(C(=O)N4CCCC4)n(CCCNc4ncc(C(F)(F)F)cc4Cl)c3C[C@H]2CN1C(=O)c1ccccc1`: the composite z-score in test [1] was 1.39; in test [3] it was -0.386; in [4], 1.59; in test [5], 0.868; in [6], -0.0107; in test [7], 0.831. For the same compound, the figures for the composite z-score in test [8], in test [9] and in test [10] were 1.37, 0.679 and 0.493, respectively. In test [2], the z-score was -1.48.
Consider `C=CC[C@]1(C(=O)NCCCOC)N=C(c2ccc(OCCCO)cc2)O[C@H]1c1ccccc1CN=[N+]=[N-]`, for which the composite z-score in [1] came to 0.091; in [3], 0.593; in test [4] it was 2.12; in [5], 0.988; in [6] it was 0.0509; in test [7], 0.228. Besides, the composite z-score in [8] was 1.53; in [9] it was 1.95; in test [10], 1.14. Further, the z-score in [2] is -2.09.
With `COC(=O)C(CC#Cc1ccc2c(c1)[C@]1(C(=O)N2)[C@H](C(=O)Nc2nc3ccccc3s2)[C@H]2C(=O)O[C@H](c3ccccc3)[C@H](c3ccccc3)N2[C@@H]1c1ccc(O)cc1)C(=O)OC`, the composite z-score was 1.45 in test [1]; 0.829 in [3]; 0.728 in test [4]; 0.255 in [5]; 0.027 in test [6]; -0.0977 in test [7]. Besides, the composite z-score in [8] amounted to 0.406; in [9], 1.89; in [10], 0.982. This compound returned a z-score in [2] of -0.801.
